From PubChem BioAssay (NCI)
About 79,000 compounds went through this panel and 15% of them were active in at least one assay; those are over-represented in the sample as a whole. Cut-off read from the data, not from the text of the source: active = growth inhibition above about 70%; inactive = the rest.

Key:
[1] = NCI Yeast Anticancer Drug Screen. Data for the rad50 strain (AID 155);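 note: 0% = growth of vehicle-only cultures of the same strain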; conditions: S. cerevisiae rad50 strain growth inhibition; at 50.0 µM; stronger effect = higher value
Summary of the method: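 Growth of the mutant yeast was measured after compound exposure and referenced to vehicle-treated cultures.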

[2] = NCI Yeast Anticancer Drug Screen. Data for the mec2-1 strain (AID 157); conditions: S. cerevisiae mec2-1 strain, at 50.0 µM, stronger effect = higher value
Summary of the method: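 Strain: mec2-1 (DNA repair/cell cycle alteration). Compound exposure, then growth measured; inhibition expressed relative to vehicle.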

[3] = NCI Yeast Anticancer Drug Screen. Data for the sgs1 mgt1 strain (AID 161);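 note: 0% = growth of cultures given vehicle only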; conditions: S. cerevisiae sgs1 mgt1 strain, at 50.0 µM, stronger effect = higher value
Summary of the method: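 Inhibition of yeast growth, normalised to vehicle-treated controls, is reported for a strain bearing genetic alterations in DNA damage repair.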

[4] = NCI Yeast Anticancer Drug Screen. Data for the cln2 rad14 strain (AID 165);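 note: 0% = growth equal to vehicle treated cultures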; conditions: S. cerevisiae cln2 rad14 strain, at 50.0 µM, stronger effect = higher value
Summary of the method: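 Compounds are applied to the cln2 rad14 yeast strain, and growth is then compared with that of vehicle-treated cultures to give inhibition.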

[5] = NCI Yeast Anticancer Drug Screen. Data for the bub3 strain (AID 167); conditions: S. cerevisiae bub3 mutant strain, at 50.0 µM, stronger effect = higher value
Summary of the method: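 Whole-cell yeast assay. The mutant strain was incubated with compounds, and growth inhibition was determined by comparison with vehicle-treated cells.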

[6] = NCI Yeast Anticancer Drug Screen. Data for the mlh1 rad18 strain (AID 175); conditions: S. cerevisiae mlh1 rad18 strain growth inhibition; at 50.0 µM; stronger effect = higher value
Summary of the method: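 Read-out is yeast growth inhibition, calculated against vehicle-only controls. The compound was applied to a strain engineered with DNA damage repair alterations.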

Measured: growth inhibition

CC(=O)OC1OCCCC1Cl (configuration not stated)
inactive: [1] -8.95% | [2] -27.9% | [3] -7.75% | [4] -3.2% | [5] -30.8% | [6] 10.3%

CC1CCCC(C)N1 (configuration not stated)
inactive: [1] 2.5% | [2] -9.05% | [3] -1.75% | [4] -1.95% | [5] 1.5% | [6] 10.8%

O=C(Cc1cc[n+]([O-])cc1)C(=O)Nc1cc(Cl)c(Cl)cc1Cl
inactive: [1] -27.4% | [2] -11.9% | [3] -21.5% | [4] -17.1% | [5] -17.8% | [6] -20.1%

CN1C(c2ccccc2)=C(C#N)C(=O)CC(c2ccc(Cl)cc2)N1C (configuration not stated)
inactive: [1] -7.75% | [2] 0.05% | [3] -4.75% | [4] -15.8% | [5] -15.8% | [6] 2.65%

CC(C)CC(C)OB(OC(C)CC(C)C)OC(C)CC(C)C (configuration not stated)
inactive: [1] -11.2% | [2] -24.1% | [3] -4.3% | [4] -16.9% | [5] 0.7% | [6] -14.6%

c1csc(-c2cc(-c3cccs3)c(-c3ccsc3)s2)c1
inactive: [1] -46.8% | [2] -43.4% | [3] -32.2% | [4] -26.2% | [5] -19.5% | [6] -46%

CSCCCS/C1=C/CCCCCCCCCC1
inactive: [1] -1.85% | [2] 11% | [3] -21.9% | [4] 14.8% | [5] -9.35% | [6] -38.6%

CC(=O)OCCCC(CCCOC(C)=O)OC(C)=O
inactive: [1] -7.7% | [2] -6.85% | [3] 12.2% | [4] -12.8% | [5] 5.25% | [6] 29.2%

C[C@]12CC[C@@H]3c4ccc(OS(C)(=O)=O)cc4CC[C@H]3[C@@H]1CC[C@@H]2OS(C)(=O)=O
inactive: [1] 30.6% | [2] -0.5% | [3] 22.8% | [4] 22.1% | [5] 10.8% | [6] 9.9%

O=C(O)c1ccncc1C(=O)c1csc2ccccc12
inactive: [1] 7.9% | [2] 14.2% | [3] 27.1% | [4] 22.1% | [5] 30.4% | [6] 19.3%

CS(=O)c1ccc(C(F)(F)F)cc1C(=O)O (configuration not stated)
inactive: [1] -3.3% | [2] 9.95% | [3] 9.7% | [4] -24.4% | [5] -20.5% | [6] 9.85%

COc1ccc(CC2CC(Cc3ccc(OC)c(OC)c3)C(=O)O2)cc1OC (configuration not stated)
inactive: [1] -33.9% | [2] 15.7% | [3] -23.4% | [4] -33.2% | [5] 3.95% | [6] 2.85%

CCOC(=O)C(Cl)C(C)(O)c1ccccc1 (configuration not stated)
inactive: [1] 11.2% | [2] -3.65% | [3] 11.9% | [4] -46.7% | [5] 5.8% | [6] 17.8%

O=C(NC(CO)CO)c1ccc2cc(C(=O)N3CC(CCl)c4ccc([N+](=O)[O-])cc43)[nH]c2c1 (configuration not stated)
inactive: [1] 42.6% | [2] -35.8% | [3] -22.4% | [4] -7.95% | [5] -36.1% | [6] -72.8%

COCCCn1cnn2c(=O)c3ccccc3nc2c1=O
inactive: [1] -12% | [2] 2.85% | [3] 23.8% | [4] 12.4% | [5] 21.3% | [6] 6.25%

CCCC1(C)COC(/C=C/c2ccccc2)OC1 (configuration not stated)
inactive: [1] 6.85% | [2] -9.7% | [3] -8.3% | [4] -1.85% | [5] -8.2% | [6] 8.4%

CC(C)(C)C1(C#N)C(=O)N(c2ccc(Cl)cc2)C12c1ccccc1-c1ccccc12 (configuration not stated)
inactive: [1] 4.55% | [2] 9.55% | [3] 6.45% | [4] 19.2% | [5] -4.5% | [6] 20.4%

C[N+]1(C)CCC2=CC(=O)CC(c3ccccc3)C2C1 (configuration not stated)
inactive: [1] 11.7% | [2] -0.6% | [3] 12.6% | [4] 20.8% | [5] -3.3% | [6] -12%

O=[N+]([O-])c1cc(N(c2ccccc2)c2ccccc2)cc([N+](=O)[O-])c1
inactive: [1] 2.05% | [2] -12.4% | [3] -30.4% | [4] 9.95% | [5] -2.8% | [6] -22.6%

O=c1cc(Nc2ccccc2Cl)[nH]c(=O)[nH]1
inactive: [1] 9.8% | [2] 2.2% | [3] -5.15% | [4] -41.8% | [5] -27.4% | [6] -13.2%

CC1(O)CCC2(CCC(C)(O)CC2=O)C(=O)C1 (configuration not stated)
inactive: [1] -7.85% | [2] -9.75% | [3] -0.45% | [4] -2.35% | [5] -12.6% | [6] -14.7%

CN(C)CC1CCc2c(n(C)c3ccccc23)C1=O (configuration not stated)
inactive: [1] -2.55% | [2] -2.85% | [3] 5.2% | [4] -51.8% | [5] -4.35% | [6] 10.6%

CCOC(=O)CC(C#N)C(C)C(=O)OCC (configuration not stated)
inactive: [1] 2.3% | [2] 1.3% | [3] 0.4% | [4] 6.5% | [5] 0.9% | [6] -0.35%

CCCCn1cnnc1NS(=O)(=O)c1cc(C)c(Cl)cc1SCC(=O)O
inactive: [1] -20.5% | [2] -5.25% | [3] 6.15% | [4] 0.4% | [5] -13.8% | [6] -5.5%

O=[N+]([O-])c1ccc(-n2cccc2)cc1
inactive: [1] -0.55% | [2] 20% | [3] -0.55% | [4] 44.4% | [5] -0.75% | [6] -7.2%

C=C(C)c1ccccc1S(=O)(=O)c1ccccc1C(C)(C)O
inactive: [1] -23.4% | [2] 5.1% | [3] 6.25% | [4] 55.1% | [5] 36.5% | [6] 9.1%

O=C1NC(=O)c2ccc(S)c3cccc1c23
inactive: [1] 0.5% | [2] 0% | [3] -2.35% | [4] -41.1% | [5] 3.35% | [6] -8.05%

CC12CCCCC1C1=C(CCCC1)CC2 (configuration not stated)
inactive: [1] -4.1% | [2] -4.95% | [3] -5.35% | [4] 9.4% | [5] 6.7% | [6] -17.6%

O=S(=O)(O)c1cccc2c(O)cccc12
inactive: [1] -7.9% | [2] -2.9% | [3] 5.65% | [4] 34.9% | [5] 5.35% | [6] -32%

COC1(c2ccccc2)N=C(c2ccc([N+](=O)[O-])cc2)OC1(C)C (configuration not stated)
inactive: [1] 4% | [2] 1.7% | [3] 6.1% | [4] 38% | [5] -4.85% | [6] -4.8%

CN1CCc2c1nc(-c1ccc(Cl)cc1)c1c2N(C)CC1
inactive: [1] 5.15% | [2] 1.5% | [3] 0% | [4] 9% | [5] -9.55% | [6] -7.35%

CN1C(=O)C(=O)n2c(cc3ccccc32)C1=O
inactive: [1] 1.15% | [2] 6.15% | [3] 7.25% | [4] 6.2% | [5] -0.25% | [6] -13.1%

CCc1cccc(CC)c1NC(=O)Nc1cc(Cl)ccc1C
inactive: [1] 1.8% | [2] 6.45% | [3] 5.4% | [4] -8.45% | [5] 30.1% | [6] 7.9%

COc1ccc(C(=O)Oc2ccccc2C)cc1
inactive: [1] 5.9% | [2] -26.4% | [3] -6.1% | [4] -11% | [5] -6.8% | [6] -1.95%

O=c1[nH]c2cc3[nH]c4ncccc4c(=O)c3cc2[nH]1
inactive: [1] -3.7% | [2] 0.15% | [3] -22.7% | [4] 8.15% | [5] -1.15% | [6] 21.3%

CCOC(=O)C1=C(C)N(NC(N)=O)C2(O)CCCC(=O)C12C (configuration not stated)
inactive: [1] 5.35% | [2] -0.45% | [3] 0.65% | [4] -52.2% | [5] -3.8% | [6] 2.2%

O=[N+]([O-])c1cc2c3c(cccc3c1O)CC2
inactive: [1] -18.1% | [2] -8.9% | [3] -4% | [4] -9.85% | [5] 4.45% | [6] 24%
